Test results from PubChem BioAssay (NCI).
About 83,000 compounds went through this panel and 20% of them were active in at least one assay; those are over-represented in the sample as a whole.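 Interpretation: 100, growth as untreated; towards 0, rising growth inhibition; 0, no net growth; 0 to -100, cell death. Compounds scoring below 10 were considered active.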 Values without a mark were called inactive. Active and inactive are the calls of the source.

The molecules below were run on HL-60(TB) leukemia (assay: NCI-60 one-dose screen, 48 h (100 = growth as untreated, 0 = no growth, -100 = all killed)). Conditions: 10 µM unless noted.
For `CCCCN(CCCC)CCC(O)c1cc2ccc(C(F)(F)F)cc2c2cc(C(F)(F)F)ccc12` (stereo not given), the growth was 49.8%.
Molecule `C=CCNC(=S)NNc1ccc([N+](=O)[O-])cn1` has a growth of 87.2%.
In the case of `O=C(Cc1ccccc1)c1ccc(O)c(Cl)c1`, the growth is reported as -21.1% (active).
`COc1ccc2c(O)cc3c(c2c1)[C@H](CCl)CN3C(=O)c1cc2cc(NC(=O)CCN3CCOCC3)ccc2[se]1` gave a growth of 66%.
Work on `COc1ccc(OCC(CO)N2CCN(c3ccccc3)CC2)cc1` (stereo not given) yielded a growth of 123%.
`CCCCCCCCCCCCCCCC[N+]1(C)CCCC1c1cccnc1` (stereo not given) was tested, and the growth was 1.61% (active).
With `O=C1OCC2=C1C(c1ccc(Cl)c(Cl)c1)c1cc3c(cc1N2CCO)OCCO3` (stereo not given) the growth was -18.9% (active).
For `COc1cccc2c1n([O-])c1cccc(OC)c1[n+]2=O`, the growth was 10.3%.
For `COc1ccc(C2=NN(C(C)=O)C(c3cccc(Nc4ccnc5cc(Cl)ccc45)c3)C2)cc1` (stereo not given), the growth was 57.2%.
Molecule `Nc1nc(OCc2ccccc2)c2[nH]cnc2n1` has a growth of 62.7%.
Work on `Nc1ncnc2c1N=C(c1ccc(Cl)cc1)CC(c1ccc3c(c1)OCO3)N2` (stereo not given) yielded a growth of 90.7%.
Work on `Nc1nc(-c2ccccc2)cs1` yielded a growth of 115%.
In the case of `COc1ccc(N(c2nc(-c3ccc([N+](=O)[O-])cc3)cs2)C(C)C)cc1`, the growth is reported as 90.1%.
For `Cc1ccc(NC(=O)c2ccc(Nc3ncnc4c3cnn4-c3cccc(F)c3)cc2)cc1`, the growth was 90.2%.
With `COc1ccc2c(c1)c(-c1ccc(-c3cn(C)c4ccc(OC)cc34)o1)cn2C` the growth was -23% (active).
With `CN1CCN(C(=O)[C@@]2(C)CC[C@]3(C)CC[C@]4(C)C(=CC[C@@H]5[C@@]6(C)CC[C@H](OC(=O)c7cccnc7)C(C)(C)[C@@H]6CC[C@]54C)[C@@H]3C2)CC1` the growth was -49.1% (active).
In the case of `COc1cc(NC(=O)C2=C(C)NC(C)=C(C(=O)Nc3cc(OC)c(Cl)cc3OC)C2c2cccc([N+](=O)[O-])c2)c(OC)cc1Cl`, the growth is reported as 15.5%.
Molecule `C=C1C(=O)O[C@H]2[C@H](O)[C@@H](C)CCC/C(C)=C/CC[C@@]3(C)O[C@@H]3C[C@@H]12` has a growth of 92.5%.
`Cc1nc2ccc(Cl)cc2n1C` gave a growth of 101%.
For `CCCCCC(CCC)COC(=O)c1ccc(OC)cc1` (stereo not given), the growth was 90.5%.
`N#Cc1ccc(NC2c3ccccc3CC2O)cc1` (stereo not given) gave a growth of 78.7%.
Work on `C[N+](C)(C)C(=O)c1ccccc1` yielded a growth of 125%.
Molecule `O=C1NC(=O)C(=Cc2cn(Cc3ccccn3)c3ccccc23)C(=O)N1` has a growth of 101%.
In the case of `Cc1nc2ccccc2c(N)c1-c1cc(C)c2c(C)nc3ccccc3c2n1`, the growth is reported as -66.5% (active).
`C=C1C(=O)O[C@H]2[C@H]1CC/C(COC(=O)OCCCCCOC(=O)OC/C1=C/CC[C@@]3(C)O[C@H]3[C@H]3OC(=O)C(=C)[C@@H]3CC1)=C\CC[C@@]1(C)O[C@@H]21` was tested, and the growth was -23.1% (active).
In the case of `CO[C@H]1C[C@@H]2CC[C@@H](C)[C@@](O)(O2)C(=O)C(=O)N2CCCC[C@H]2C(=O)O[C@H]([C@H](C)C[C@@H]2CC[C@@H](O)[C@H](OC)C2)CC(=O)[C@H](C)C=C(C)[C@@H](O)[C@@H](OC)C(=O)[C@H](C)C[C@H](C)/C=C/C=C/C=C1C`, the growth is reported as 83%.
With `COC(=O)c1c2c(c(C)[n+]([O-])c1C)C(=O)C(NCc1cccc(Cl)c1)=CC2=O` the growth was -56.1% (active).
`O=C(CC(CC(=O)c1ccccc1)c1ccccc1O)c1ccccc1` showed a growth of 96.8%.
`O=C(Nc1c2ccccc2nc2ccccc12)c1ccccc1CN1C(=O)c2ccccc2C1=O` gave a growth of 38.9%.
For `COc1ccc(C2=C(c3ccccc3)c3ccc(OC(C)=O)cc3OC2(C)C)cc1`, the growth was -17.1% (active).
In the case of `CC(C)(N)COS(=O)(=O)O`, the growth is reported as 94.4%.
`Cc1ncc([N+](=O)[O-])n1CCOc1ccc(C(=O)/C=C/c2ccc(C(F)(F)F)cc2)cc1` gave a growth of 54.3%.
`COc1ccc(C2=C(Nc3ccc(C(=O)Nc4ccccc4)cc3)C(=O)N(C)C2=O)cc1` gave a growth of 69.9%.
For `C#Cc1cccc(NC(=O)c2ccc(NC(=O)C=C)cc2)c1`, the growth was 80.6% [8.25 µM].
`CC1(C)CC[C@]2(C(=O)N[C@H](CO)Cc3ccccc3)CC[C@]3(C)C(=CC[C@@H]4[C@@]5(C)CCCNC(C)(C)[C@@H]5CC[C@]43C)[C@@H]2C1` was tested, and the growth was 31.2%.
`N#CC1C(=O)SC2c3ccccc3C(=O)c3ccccc3C12` (stereo not given) was tested, and the growth was 98.4%.
With `O=[N+]([O-])c1ccc(O)c2ncccc12` the growth was -4.85% (active).
With `Cc1nn(C)c2ncnc(N/N=C/c3cccc(O)c3O)c12` the growth was -1.19% (active).
For `Cc1cc2nc(C(Cl)Cl)nc(-c3ccc(Cl)cc3)n2n1`, the growth was -8.18% (active).
Work on `NC(=O)N1CCOCC1` yielded a growth of 93.5%.
